The entries come from a sample that favours the strongest signals as a whole.
Columns and labels:
Assay in all cases: glycan array binding signal (z-score within array); higher = stronger binding
Details in all cases: glycan notation: IUPAC condensed, linker removed
[1] = target: GalNAc(b1-4)GlcNAc(b1-2)Man(a1-3)[GalNAc(b1-4)GlcNAc(b1-2)Man(a1-6)]Man(b1-4)GlcNAc(b1-4)GlcNAc
In short: (§1)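 Glycan array data were curated from 3228 arrays in the Consortium for Functional Glycomics database and kept only where the protein sequence was available. Glycan names were converted to IUPAC-condensed notation, and columns mapping to the same glycan were averaged. The binding signal is a within-array Z-score, averaged across arrays of the same protein sequence at different concentrations or buffers and across linkers. Negative Z-scores can be read as non-binding.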

[2] = target: GalNAc3S(b1-4)[Fuc(a1-3)]GlcNAc
In short: as §1

[3] = target: GlcNAc(b1-2)Man(a1-3)[GlcNAc(b1-2)Man(a1-6)]Man(b1-4)GlcNAc(b1-4)[Fuc(a1-6)]GlcNAc
In short: as §1

[4] = target: GlcNAc(b1-2)[GlcNAc(b1-6)]Man(a1-6)[GlcNAc(b1-2)Man(a1-3)]Man(b1-4)GlcNAc(b1-4)GlcNAc
In short: as §1

[5] = target: GlcNAc(b1-3)Gal(b1-4)GlcNAc(b1-2)[GlcNAc(b1-3)Gal(b1-4)GlcNAc(b1-6)]Man(a1-6)[GlcNAc(b1-3)Gal(b1-4)GlcNAc(b1-2)Man(a1-3)]Man(b1-4)GlcNAc(b1-4)GlcNAc
In short: as §1

[6] = target: Kdn(a2-3)Gal(b1-4)[Fuc(a1-3)]GlcNAc
In short: as §1

[7] = target: Neu5Ac(a2-3)Gal(b1-3)GlcNAc(b1-6)GalNAc
In short: as §1

[8] = target: Neu5Ac(a2-3)Gal(b1-4)GlcNAc(b1-2)[Neu5Ac(a2-3)Gal(b1-4)GlcNAc(b1-4)]Man(a1-3)[GlcNAc(b1-4)][Neu5Ac(a2-3)Gal(b1-4)GlcNAc(b1-2)[Neu5Ac(a2-3)Gal(b1-4)GlcNAc(b1-6)]Man(a1-6)]Man(b1-4)GlcNAc(b1-4)GlcNAc
In short: as §1

[9] = target: Neu5Ac(a2-3)Gal(b1-4)GlcNAc(b1-3)Gal(b1-4)[Fuc(a1-3)]GlcNAc
In short: as §1

[10] = target: Neu5Ac(a2-6)Gal(b1-4)GlcNAc(b1-2)Man(a1-6)[Gal(b1-4)GlcNAc(b1-2)Man(a1-3)]Man(b1-4)GlcNAc(b1-4)GlcNAc
In short: as §1

[11] = target: Neu5Ac(a2-6)Gal(b1-4)GlcNAc(b1-3)Gal(b1-4)GlcNAc(b1-3)GalNAc
In short: as §1

[12] = target: Neu5Ac(a2-6)GlcNAc(b1-4)GlcNAc(b1-4)GlcNAc
In short: as §1

[13] = target: Neu5Ac(a2-8)Neu5Ac(a2-8)Neu5Ac
In short: as §1

[14] = target: Neu5Ac9Ac(a2-3)Gal(b1-4)GlcNAc
In short: as §1

[15] = target: Neu5Gc(a2-8)Neu5Ac(a2-3)Gal(b1-4)GlcNAc
In short: as §1

[16] = target: Neu5Gc(a2-8)Neu5Gc(a2-3)Gal(b1-4)GlcNAc
In short: as §1

B1: XTP3-B-MRH2 (Homo sapiens), Q96DZ1 (protein)
chain: EFLSGSYCFRGGVGWWKYEFCYGKHVHQYHEDKDSGKTSVVVGTWNQEEHIEWAKKNTARAYHLQDDGTQTVRMVSHFYGNGDICDITDKPRQVTVKLKCKESDSPHAVTVYMLEPHSCQYILGVESPVICKILDTA
- glycan array binding signal (z-score) [1]: -0.025
- glycan array binding signal (z-score) [2]: 0.236
- glycan array binding signal (z-score) [3]: -0.201
- glycan array binding signal (z-score) [4]: 1.7
- glycan array binding signal (z-score) [5]: 0.276
- glycan array binding signal (z-score) [6]: -0.353
- glycan array binding signal (z-score) [7]: 1.44
- glycan array binding signal (z-score) [8]: -1.25
- glycan array binding signal (z-score) [9]: -0.481
- glycan array binding signal (z-score) [10]: -0.687
- glycan array binding signal (z-score) [11]: -0.693
- glycan array binding signal (z-score) [12]: 0.385
- glycan array binding signal (z-score) [13]: 0.237
- glycan array binding signal (z-score) [14]: -0.6
- glycan array binding signal (z-score) [15]: 0.283
- glycan array binding signal (z-score) [16]: 2.85
